Reference: PubChem BioAssay AID431 (Sanford-Burnham Center for Chemical Genomics, 2006)
The campaign covered roughly 63,000 compounds. About 1,100 (1.7%) were called active.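 Rule for the calls: active = compounds whose percent cytotoxicity in the single-dose primary screen, scaled between solvent and toxic-drug controls, exceeds 50; inactive = the rest.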 This excerpt belongs to a sample that is enriched for actives. Potency and affinity values are given separately.

Experiment: cytotoxicity in KRAS-transformed pancreatic duct cells, primary screen, cell-based, fluorescence, HTS (AID 431);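 note: 0% = DMSO solvent wells and 100% = doxorubicin-treated wells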
Settings: HPDE-C7K KRASV12 cells, Alamar Blue viability, 48 h; at 10 µM; active compounds read high

SMILES | cytotoxicity
O=P(O)(CCc1ccccc1)CN1CCCCC1 | 2.1% (inactive)
CCCNc1nc2c(c(=O)[nH]c(=O)n2C)n1Cc1ccc(F)cc1 | 8.2% (inactive)
CCOc1ccc(-c2c(C#N)c(N)nc3c2c(=O)n(C)c(=O)n3C)cc1OC | -3.8% (inactive)
Cc1occc1C(=O)Nc1cccc(C(=O)NCc2ccccc2)c1 | -17.7% (inactive)
CCCCCOc1ccc(NS(C)(=O)=O)cc1 | -26.8% (inactive)
Cc1cc(C)n2nc(-c3cccnc3)nc2n1 | 2.1% (inactive)
CCOc1ccc(C(=O)Nc2cccc(-c3nc4cccnc4o3)c2)cc1Cl | 56% (active)
Cc1ccc(Cn2c(=N)c(C(=O)NCc3ccco3)cc3c(=O)n4ccccc4nc32)cc1 | -6.4% (inactive)
Cn1c(-c2ccc3c(c2)OCO3)cnc1NCc1ccc(Cl)cc1 | 62.3% (active)
Cc1cccc2cc(C#N)c(SCC(=O)N3CC(=O)Nc4ccccc43)nc12 | 65% (active)
COc1ccc(OC)c(C2CC(=O)c3c([nH]c(C(=O)OCC4CCCO4)c3C)C2)c1 (stereo not given) | 7.8% (inactive)
CCN1C(=O)CC(C(=O)Nc2ccc(F)cc2)SC1=Nc1cccc(OC)c1 (stereo not given) | -9.1% (inactive)
CN1CCN(c2ncnc3c2sc2nc(N4CCCC4)c4c(c23)CC(C)(C)OC4)CC1 | -9.3% (inactive)
CCN(c1ccccc1)S(=O)(=O)c1ccc(C(=O)Nc2nnc(COC)o2)cc1 | 44.5% (inactive)
Cc1cccc(-n2c(SCC(=O)Nc3ccc4c(c3)OCO4)nnc2-c2ccoc2C)c1 | 53.6% (active)
Cc1nc(NC2=NCN(Cc3ccc4c(c3)OCO4)CN2)nc2ccccc12 | 15.2% (inactive)
COc1ccccc1Oc1cc(C#N)c(C#N)cc1-n1nnc2ccccc21 | -24.3% (inactive)
CCOc1ccc2[nH]c(O)c(NC(C)=O)c2c1 | -16.9% (inactive)
C=CCNc1ncnc2c1ncn2C1OC(CO)C(O)C1O (stereo not given) | 53.6% (active)
COC(=O)COc1ccc(S(=O)(=O)NCCC2=CCCCC2)cc1 | -11.9% (inactive)
CCOC(=O)c1ccc(-n2c(=O)[nH]c3ccccc3c2=O)cc1 | 3% (inactive)
O=C(NCc1cccc(F)c1)c1noc2c1CCCC2 | -1.2% (inactive)
CCOc1ccc(NS(=O)(=O)c2ccc3[nH]c(=O)oc3c2)cc1 | 11.8% (inactive)
O=C1c2[nH]nc(-c3ccccc3O)c2C(c2ccccc2)N1Cc1ccco1 (stereo not given) | 32.3% (inactive)
O=C(Nc1ccccc1Cl)N1CCN(c2ccc3nnc(-c4ccc(F)cc4)n3n2)CC1 | 19.5% (inactive)

SMILES | cytotoxicity
c1ccc(N2CCOCC2)c(Nc2nc3ccccc3n3cnnc23)c1 | 0.7% (inactive)
CCOC(=O)CSC1=C(C#N)C(=O)NC2(CCCCC2)S1 | 13.8% (inactive)
COc1ccc(-n2nnnc2SCC(=O)NCCc2ccc(OC)c(OC)c2)cc1 | -3.9% (inactive)
CCOc1ccc(-n2c(Cc3cc(=O)[nH]c(=O)[nH]3)nnc2SC(C)C)cc1 | -20.5% (inactive)
COc1ccc2cc(CN(Cc3ccco3)C(c3nnnn3C3CCCCC3)C(C)C)c(=O)[nH]c2c1 (stereo not given) | 1.3% (inactive)
CCOC(=O)c1nn(-c2ccccc2)c(=O)c(C#N)c1C | 0.8% (inactive)
CCn1c(SCC(=O)Nc2ccc(S(=O)(=O)Nc3ccccn3)cc2)nnc1-c1ccncc1 | -0.6% (inactive)
CCSc1nc2c(c(=O)[nH]c(=O)n2C)n1CC(O)COc1ccccc1C (stereo not given) | -11.9% (inactive)
CCCn1nnc(NC(=O)c2cc3ccccc3o2)n1 | -13.2% (inactive)
COc1ccccc1NC(=O)C1=C(C)Nc2nnnn2C1c1ccncc1 (stereo not given) | -9.7% (inactive)
c1cncc(C(c2nnnn2C2CCCC2)N2CCCC2)c1 (stereo not given) | 6% (inactive)
CN(C)S(=O)(=O)c1cccc(COC(=O)C2=COCCO2)c1 | -1.6% (inactive)
CCOC(=O)N1CCN(Cc2nc3c(c(=O)[nH]c(=O)n3C)n2CCCc2ccccc2)CC1 | -0.5% (inactive)
CCOc1ccc(C(=O)N2CCN(c3ccccc3)CC2)cc1OCC | -18% (inactive)
Cc1nc(SCc2cccc(F)c2)[nH]c(=O)c1C#N | -15.2% (inactive)
COc1ccc(CN(Cc2ccccn2)C(=O)CN2C(=O)COc3ccccc32)cc1 | -15.4% (inactive)
COc1ccccc1C1C=C(c2ccc(C)cc2)Nc2nnnn21 (stereo not given) | -8.9% (inactive)
CC(C)(C)NC(=O)C1N(c2cccnc2)C(=O)C2C(C(=O)Nc3ccccc3)C3(C)C=CC21O3 (stereo not given) | -15.4% (inactive)
O=C(CCCSc1nc2ccccc2s1)NCc1ccco1 | 5.8% (inactive)
O=C(O)c1ccc(CS(=O)(=O)c2cccc(C(F)(F)F)c2)o1 | 0.8% (inactive)
Cc1nn(Cc2ccc(Cl)cc2Cl)c(C)c1NC(=O)c1nc2n(n1)C(C(F)F)CC(C)N2 (stereo not given) | 9.5% (inactive)
CC(=O)c1c(C)[nH]c(C(=O)N2CCCCCC2)c1C | -5.8% (inactive)
O=C(NC1CCCC1)c1sc(=S)n2c1[nH]c(=O)c1ccccc12 | 68.9% (active)
O=C(Nc1cccc(Cl)c1)c1ccc2c(=O)n3c(nc2c1)CCCCC3 | 53.7% (active)
C=CCn1c(COc2cccc3ccc(C)nc23)nnc1SCC(=O)OC | 6.8% (inactive)
